Assay results published in ChEMBL document CHEMBL3433997, “St. Jude Leishmania screening dataset” (2016).

molecular target: Solute carrier family 2, facilitated glucose transporter member 1 (Homo sapiens) (UniProt P11166); test: ST_JUDE_LEISH: Cytotoxicity at 2uM final concentration against transgenic Leishmania Mexicana promastigotes LmGLUT1 that are glucose transport deficient and complemented with the human glucose transporter GLUT1. Activity is measured by DNA content using SYBR green in vitro; assay type: functional
Sequence (P11166 whole entry): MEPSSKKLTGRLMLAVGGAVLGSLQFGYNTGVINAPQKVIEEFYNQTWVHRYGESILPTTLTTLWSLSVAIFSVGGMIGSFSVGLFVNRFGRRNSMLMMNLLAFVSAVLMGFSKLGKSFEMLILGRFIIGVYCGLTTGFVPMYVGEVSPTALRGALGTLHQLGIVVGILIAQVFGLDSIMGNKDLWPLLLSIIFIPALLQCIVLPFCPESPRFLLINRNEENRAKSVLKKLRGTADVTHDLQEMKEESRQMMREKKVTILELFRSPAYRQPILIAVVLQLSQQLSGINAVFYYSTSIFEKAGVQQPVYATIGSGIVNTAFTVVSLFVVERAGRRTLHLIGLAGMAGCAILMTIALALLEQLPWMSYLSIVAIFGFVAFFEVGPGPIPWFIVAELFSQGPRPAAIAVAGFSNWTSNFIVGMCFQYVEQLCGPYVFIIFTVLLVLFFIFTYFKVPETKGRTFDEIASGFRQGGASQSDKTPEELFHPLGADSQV

Structure (SMILES)	inhibition [%]
CCNc1cc(C)nc(Nc2ccc(NC(=O)C3CCCC3)cc2)n1	8.61
CCOc1cc(C(=O)N[C@@H](Cc2ccccc2)[C@H](O)CNCc2cccc(OC)c2)cc(N2CCCCS2(=O)=O)c1	5.4
CCn1c(-c2nonc2N)nc2c(-c3cc4ccccc4s3)ncc(C(=O)N3CCC(N)C3)c21 (centres undefined)	82.2
COc1cc(NC(=O)c2ccc(-c3ccc(C(C)=O)cc3)s2)ccc1OCCN1CCCC1	0.3
COc1ccc(Nc2nc(NN=Cc3cc(Br)c(O)cc3O)nc(Nc3ccc([N+](=O)[O-])cc3)n2)cc1	0.58
CCN(CC)/C(=N/C(=N)NCc1ccc(Cl)cc1Cl)NCCCCCCN/C(=N\C(=N)NCc1ccc(Cl)cc1Cl)N(CC)CC	1.61
O=C(Nc1ccncc1)c1cc(C(=O)Nc2ccncc2)cc([N+](=O)[O-])c1	-0.17
Cc1ccc(NC(=O)c2cccc(C#N)c2)cc1-c1ccc(C(=O)Nc2ccncc2)cc1	7.71
COc1ccc(NC(=O)[C@H](Cc2ccccc2)Nc2cc(C)nc(Nc3ccccc3)n2)cc1	12.3
COCCN(C(=O)Cc1cccs1)C(C(=O)NCc1ccc(OC)cc1)c1ccc(C(C)C)cc1 (centres undefined)	2.96
CCN(CC)CCN(Cc1ccc(-c2ccc(C(F)(F)F)cc2)nc1)C(=O)Cn1c(SCc2ccc(F)cc2)nc(=O)c2sccc21	1.92
Cc1cc(NCCc2ccccc2)nc(NC(=N)Nc2cccc(Cl)c2)n1	-0.54
CC(C)C(NC(=O)Cc1cccc2ccccc12)C(=O)Nc1cccc(C#N)c1 (centres undefined)	2.08
COc1cc2nc(NCCN3CCOCC3)n3nc(-c4ccccc4)nc3c2cc1OC	8.12
Cc1ccc(C(=O)NC2CC2)cc1-c1ccc2c(cnn2S(=O)(=O)c2ccc(F)cc2)c1	3.39
Cc1cc(NC(=O)NCCN2CCC(NS(=O)(=O)c3ccc(Br)cc3)C2)c2ccccc2n1 (centres undefined)	4.43
CCCCNCc1ccc(-c2nc(CN(CCCN3CCN(C)CC3)C(=O)Nc3cccc(Cl)c3)cs2)cc1	5.24
COc1cccc(CNC[C@@H](O)[C@H](Cc2ccccc2)NC(=O)c2cc(NC(C)C)cc(N3CCCCS3(=O)=O)c2)c1	-0.22
COc1ccc(-c2ccc3c(-c4cccc(S(C)(=O)=O)c4)cnc(N)c3c2)cc1	0.83
CCc1ccc(CN2CCC(C(=O)Nc3ccc(-c4nc5ccccc5[nH]4)cc3)CC2)o1	31.6

Structure (SMILES)	inhibition [%]
CN(C)CCNC(=O)[C@H](Cc1ccccc1)NC(=O)c1ccc(O)c(-c2ccc(Cl)c(Cl)c2)c1	-0.64
CO/C(=C\C=C\c1cc2cc(Cl)c(Cl)cc2[nH]1)C(=O)NCCCNC12CC3CC(CC(C3)C1)C2	3.15
CC(C)(C)c1cc(CN2CCN(Cc3ccccc3)CC2)cc(C(C)(C)C)c1O	1.34
Cc1cc(C)n(Cc2ccc(C(=O)NCC3CCCCC3)cc2)n1	4.03
O=C(/C=C/c1ccc(Cl)c(Cl)c1)NCCCCCN1CCC(NC(=S)Nc2ccc(Cl)c(Cl)c2)CC1	4.99
Cc1ccc(C(=O)Nc2ccc(C)c(OC3CCN(CCC(C)C)C3)c2)cc1 (centres undefined)	8.1
O=C(NC1CCN(CC2(c3ccccc3F)CCCC2)CC1)c1cc[nH]n1	4.33
Nc1nc(N)c2cc3ccc(OCc4ccccc4)cc3nc2n1	12.2
COc1ccccc1/C=C/C(=O)N(C)C1CCN(CCCCCNC(=O)/C=C/c2ccc(Cl)c(Cl)c2)CC1	4.19
CC(C)N(Cc1ccc(-c2ccc(C(F)(F)F)cc2)cc1)C(=O)Cn1c(SCc2cccc(F)c2F)cc(=O)c2cc(CN3CCCCC3)ccc21	2.18
C=Cc1cc(NC(=O)N2CCc3cc(OC)c(C(F)(F)F)cc32)cc(-c2cccnc2)c1	4.52
O=C(NCC1CCC(CNCCCc2ccccc2)CC1)c1cc(Cl)cc(Cl)c1 (centres undefined)	1.46
COc1ccc(CCNC(=O)c2cc(C)ccc2O)cc1-c1ccc(C(C)(C)C)cc1	4.36
COCCn1c(-c2cccc(Cl)c2)nn(-c2ccc([N+](=O)[O-])cc2C#N)c1=S	3.84
COc1ccc(C=C2SC(=O)N=C2Nc2ccccc2)c(OC)c1	6.71
O=C(Nc1ccccc1O)C1CCN(c2ncnc3cc(-c4ccc(F)cc4)sc23)CC1	1.73
Cc1cc(-c2ccc3c(c2)CCN(CCC2CCC(NC(=O)/C=C/c4ccccc4F)CC2)CC3)on1 (centres undefined)	11
N#Cc1cccc(C(=O)Nc2cccc(-c3ccc(CN4CCCC4)cc3)c2)c1	1.56
CN(C)CCOc1cc(NC(=O)Nc2ccc(Cl)cc2C(F)(F)F)ccc1I	3.57
